Consider 104 compounds from PubChem BioAssay AID686979 (National Center for Advancing Translational Sciences (NCATS), 2013).

In all, about 420,000 compounds went through this assay and about 50,000 (12%) were called active. Where a call stands in place of a potency, no number is given. Roughly 26% stayed inconclusive and do not appear here. The full list was thinned out, with actives kept by preference. Values without a mark were called inactive. The call rests on the fitted dose curve; in most records, active means well fitted inhibition curve with a large enough effect; inconclusive means small, poorly fitted or top-dose-only effect; inactive means flat fitted curve, though single readings scatter.
Potency means the concentration at half of the fitted maximal effect.

A short description of the assay: qHTS for Inhibitors of human tyrosyl-DNA phosphodiesterase 1 (TDP1): qHTS in cells in presence of CPT. Further: nearly all actives have a fitted effect of over 55% in size. The conditions noted are these: chicken DT40 Tdp1-/-;hTDP1 cells + 20 nM CPT, ATP luminescence, 48 h; series mostly up to 46.2 µM. In outline:
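Cell growth measured by CellTiter-Glo luminescence after a minimum 48 h, 37 C compound exposure with 20 nM CPT in Tdp1-knockout DT40 cells stably expressing hTDP1, seeded 400/well; qHTS titration format.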
In general terms: qHTS replaces the single test concentration by a dilution series.
Turning to `COc1cc(C(=O)NCC2(c3ccccc3)CCCC2)ccc1OC(C)C`, the Potency was 20.6 µM (active).
Still for that read-out and setting: the same measure for `O=C(Nc1nccs1)C1CCCN1S(=O)(=O)c1cccc2cccnc12` (centres undefined): “inactive”.
With `CN(C)C(=O)CCc1ccc2c3c([nH]c2c1)[C@]1(C)[C@@H](C(=O)N2CCOCC2)C[C@H](CC(=O)NCCc2ccccn2)C(=O)N1CC3`, the Potency result was “inactive”.
With `CCn1cc(C(=O)NCC(=O)NC(C)(C)CO)c(=O)c2cc3c(cc21)OCO3`, the Potency result was “inactive”.
Consider `COc1cccc(NC(=S)NC(=O)c2c(Cl)c(C)nn2C)c1`, for which the Potency entry is “inactive”.
Same read-out and setting: the same measure for `CCCNC(=O)c1ccc(Cn2c(SCC(N)=O)nc3ccccc3c2=O)cc1`: “inactive”.
Same read-out and setting: the same measure for `Cn1c(=NC(=O)c2ccc3c(c2)OCCO3)sc2cc(S(C)(=O)=O)ccc21`: “inactive”; for `CC(=O)Nc1c(-c2ccc(C)cc2)nc2ccc(Cl)cn12`: “inactive”; for `CC(C)Nc1nnc(SC(C)C(=O)N(C)C2CCCCC2)s1` (centres undefined): “inactive”.
As to `Cc1c(C)c(C)c(S(=O)(=O)N2CCC3(CC2)OCCO3)c(C)c1C`, the Potency result is “inactive”.
Take `O=C(NCCCn1ccnc1)c1cc2c(s1)CCCC2`: the Potency result was “inactive”.
The same measure, in the same setting: the same measure for `Cn1cc(C(=O)c2ccc(Cl)cc2Cl)cc1C(=O)NN`: “inactive”; for `O=C(Cn1c2[n+](c3ccc(C(F)(F)F)cc31)CCCCC2)Nc1c(F)cccc1F`: “inactive”.
Same read-out and setting: the same measure for `CS(=O)(=O)c1ccc(Cl)c(NC(=O)COC(=O)c2cccc(S(=O)(=O)N3CCCC3)c2)c1`: “inactive”; for `CN(C(=O)CN1C(=O)NC(C)(CCc2ccccc2)C1=O)c1ccccc1` (centres undefined): “inactive”; for `O=C(Cc1ccc(Br)cc1)NCCN1CCOCC1`: “inactive”.
Still for that read-out and setting: the same measure for `COc1ccccc1Cn1c(=S)[nH]c2cc(C(=O)N3CCN(C)CC3)ccc2c1=O`: “inactive”.
In the case of `Cc1ccc2nc(NC(=O)C3CSC4(C)CCC(=O)N34)sc2c1` (centres undefined), the Potency result is “inactive”.
The same measure, in the same setting: the same measure for `COCCn1c(=O)[nH]c2cc(C(=O)NCc3cccnc3)ccc2c1=O`: “inactive”; for `CC(C)[C@H](NC(=O)N1c2ccccc2NC(=O)[C@@H]1C(C)C)C(=O)N[C@H](C(=O)O)c1ccccc1`: “inactive”.
On the same count and under the same terms, the same measure for `Cc1noc(C)c1C(=O)OC(C)C(=O)Nc1ccc2c(c1)OCO2` (centres undefined): “inactive”; for `COc1ccccc1NC1=NC(c2ccc(Cl)cc2)N=C(N)N1` (centres undefined): 5.17 µM (active); for `C[C@H]1NS(=O)(=O)c2cc(Cl)ccc2O[C@@H]1c1ccccc1`: “inactive”.
Still for that read-out and setting: the same measure for `O=C(CC12CC3CC(CC(C3)C1)C2)NCc1ccco1`: “inactive”; for `OCC[C@H]1C[C@H](O)[C@@H](O)[C@]2(CCCCO2)O1`: “inactive”; for `Cc1cc(C)c2oc(C(=O)Nc3ccc(S(=O)(=O)Nc4nccc(C)n4)cc3)cc(=O)c2c1`: “inactive”.
As to `CC(C)(C)NC(=O)COC(=O)c1cc(Br)ccc1Cl`, the Potency entry is “inactive”.
For the compound `CSc1ccc(CNC(=O)c2ccc(NC(=O)C3=CSCCO3)cc2)cc1`, the Potency entry was “inactive”.
On the same count and under the same terms, the same measure for `Cc1ccnc(NC(=O)c2ccc(Cl)c([N+](=O)[O-])c2)c1`: “inactive”; for `O=C(CCn1nnnc1CN1CCOCC1)N1CCC(c2ccccc2Cl)C1` (centres undefined): “inactive”; for `COCc1[nH]nc2c1C(C1C=CCCC1)C(C#N)=C(N)O2` (centres undefined): 13 µM (active).
The same measure, in the same setting: the same measure for `COc1ccc(NC(=O)COC(=O)c2n[nH]c3ccccc23)c(OC)c1`: “inactive”; for `Cc1ccc(CNC(=O)C2CCN(S(=O)(=O)c3ccc4nc5c(c(C(=O)O)c4c3)CC(C)CC5)CC2)cc1` (centres undefined): “inactive”.
Same read-out and setting: the same measure for `Brc1c(CSc2nncc3ccccc23)nc2ccccn12`: “inactive”; for `CCOc1ccc(NC(=O)c2ccc(NC(=O)COC(=O)c3ccc(NC(=O)CC#N)cc3)cc2)cc1`: “inactive”.
For the compound `Cc1cc(-c2ccnc(-n3ncc(C(=O)NC(C)(C)CO)c3C3CC3)n2)c(C)s1`, the activity change, negative = growth inhibition was 3.64% [at 9.04 µM].
Turning to `Cc1nnc(N/N=C/c2ccccn2)[nH]c1=O`, the Potency was 4.61 µM (active).
Still for that read-out and setting: the same measure for `CCCNC(=O)C1(C)CCN(C(=O)c2ccc(F)cc2Cl)C1` (centres undefined): “inactive”.
On the same count and under the same terms, the same measure for `CC1(C(=O)NCc2ccc3c(c2)OCO3)CCN1C(=O)Cc1cccs1` (centres undefined): “inactive”; for `CN(CC(O)COc1ccc(S(=O)(=O)N2CCOCC2)cc1Cl)C1CCCCC1` (centres undefined): “inactive”.
Still for that read-out and setting: the same measure for `COc1cc(Nc2nc(-c3ccc(OC)c(OC)c3)nc3ccccc23)cc(OC)c1`: 5.8 µM (active); for `Cc1cc(C)cc(NC(=O)Cn2cnc3c(nnn3Cc3ccc(F)cc3)c2=O)c1`: “inactive”.
With `Cc1c(Cl)c([N+](=O)[O-])nn1CC(=O)NCCCN1CCOCC1`, the Potency entry is “inactive”.
On the same count and under the same terms, the same measure for `COC(=O)c1cccc(-n2[nH]nnc2=S)c1`: “inactive”; for `Cc1ccccc1-n1nnnc1SCCCC(=O)c1ccc(F)cc1`: “inactive”.
On the same count and under the same terms, the same measure for `Cc1ccc(NC(=O)COC(=O)C2CC2)cc1S(=O)(=O)N1CCOCC1`: “inactive”.
On to `CCc1ccccc1N1CC(c2nc3ccccc3n2CCCCOc2ccccc2)CC1=O` (centres undefined), for which the Potency result was “inactive”.
Same read-out and setting: the same measure for `O=C(Nc1cccnc1Cl)c1cc(-c2cccc(Cl)c2)on1`: “inactive”; for `COc1ccc(C(=O)NC(=S)N2CCCCC2c2cccnc2)cc1OC` (centres undefined): “inactive”.
On the same count and under the same terms, the same measure for `N#C[C@]1(S(=O)(=O)c2ccccc2)C[C@@H]2ON=C(c3cccc(Br)c3)[C@@H]2C1`: 9.2 µM (active); for `Cc1ccc(S(=O)(=O)N2CCN(Cc3cccc(C)c3O)CC2)cc1`: “inactive”.
Still for that read-out and setting: the same measure for `O=C(CN1CCSCC1)N/N=C/c1ccc(F)cc1F`: “inactive”.
Consider `CCN(CC(=O)N1CCCC1)S(=O)(=O)c1ccc(F)cc1`, for which the Potency entry is “inactive”.
Same read-out and setting: the same measure for `CN1CCN(C(=O)/C(=C\c2ccc3c(c2)OCO3)NC(=O)c2cccs2)CC1`: “inactive”.
Turning to `O=C1C2C3C=CC(C3)C2C(=O)N1c1ccc(S(=O)(=O)Nc2nccs2)cc1` (centres undefined), the Potency result was “inactive”.
Still for that read-out and setting: the same measure for `CC(C)CN(C(=O)CN1CCN(S(=O)(=O)c2ccccc2)CC1)c1c(N)n(CC(C)C)c(=O)[nH]c1=O`: “inactive”; for `CCc1ccc(NC(=O)CN2C(=O)CSC2=O)cc1`: “inactive”; for `CCCCOP(=O)(c1ccc(N(C)C)cc1)C(O)c1cc(OC)ccc1OC` (centres undefined): “inactive”.
As to `Cn1cccc1/C=C1\SC(=O)N(CC(=O)Nc2ccc(F)cc2)C1=O`, the Potency result was “inactive”.
The same measure, in the same setting: the same measure for `COc1cccc(Cn2c(=O)cnc3cncnc32)c1`: 1.46 µM (active).
On the same count and under the same terms, the same measure for `CCOC(=O)C1=C(CSc2nccn2C)NC(=O)NC1c1ccc(OC)cc1` (centres undefined): “inactive”; for `Cc1ccc(-n2ncc3c2CCCC3NC(=O)c2cnccn2)cc1C` (centres undefined): 20.6 µM (active).
Turning to `COc1cc(/C=C/c2ccc(/C=C/c3cc(OC)c(OC)c(OC)c3)cc2)cc(OC)c1OC`, the Potency result is “inactive”.
Same read-out and setting: the same measure for `COc1ccc(Cl)cc1NC(=O)CCn1c(=O)c2cccn2c2ccccc21`: 20.6 µM (active); for `CC(C(=O)NC1CCS(=O)(=O)C1)N1C(=O)/C(=C/c2ccc(Cl)cc2)SC1=S` (centres undefined): “inactive”.
On the same count and under the same terms, the same measure for `CCCCN(CC)CCCNC(=O)c1nn(C)c2c1CSc1ccccc1-2`: 25.9 µM (active); for `Cc1cccc(OCC(=O)Nc2ccccc2F)c1`: “inactive”.
Same read-out and setting: the same measure for `c1ccc2cc(CCCc3cc4ccccc4cn3)ncc2c1`: “inactive”.
Consider `COc1ccc(N2CCN(C(=O)CNC(=O)c3ccc(Br)o3)CC2)cc1`, for which the Potency result was “inactive”.
The same measure, in the same setting: the same measure for `Cc1ccc(-c2csc(C(C#N)=C(O)CN3CCN(C(=O)c4ccco4)CC3)n2)cc1`: “inactive”; for `C/[N+]([O-])=C\c1ccc([N+](=O)[O-])o1`: 25.9 µM (active).
Still for that read-out and setting: the same measure for `CCN(CC(=O)NC(C)C)C(=O)c1cc(S(=O)(=O)N2CCCCC2)ccc1N1CCCCC1`: “inactive”.
Same read-out and setting: the same measure for `Cc1ccccc1N1CC(C(=O)Nc2ccc3c(c2)OCO3)CC1=O` (centres undefined): “inactive”; for `CN(C(=O)CCN1C(=O)/C(=C/c2ccccc2F)SC1=S)C1CCS(=O)(=O)C1` (centres undefined): “inactive”; for `Cc1cccc(C(=O)Nc2ccc(S(=O)(=O)N3CCCCC3c3cccnc3)cc2)c1` (centres undefined): 23.1 µM (active).
Regarding `Cc1ccc(C(=O)O)cc1NC(=O)c1ccc(Cn2nc(C)c(Cl)c2C)o1`, the Potency entry was “inactive”.
Turning to `CCC(C)C(NC(=O)C1CCC(=O)N1C(=O)OCc1ccccc1)C(=O)NC(C(=O)N1CCCC1C(N)=O)C(C)CC` (centres undefined), the Potency entry was “inactive”.
On to `CCCc1c(-c2ccccc2F)ncn1Cc1ccccc1OC`, for which the Potency is 1.3 µM (active).
Still for that read-out and setting: the same measure for `COc1ccc(-c2csc(Nc3ccc(O)cc3)n2)cc1`: 10.3 µM (active); for `Cc1ccc(C(C)C)c(OCCSc2nc3ccccc3n2CC(=O)O)c1`: “inactive”.
Still for that read-out and setting: the same measure for `O=C(c1ccco1)N1CCN(C(=S)Nc2cc(F)cc(F)c2)CC1`: “inactive”.
For the compound `CN(C(=O)c1ccc2c(c1)N(Cc1cccc(Cl)c1)C(=O)c1ccccc1S2=O)C1CCCCC1` (centres undefined), the Potency is 18.4 µM (active).
On the same count and under the same terms, the same measure for `COC(=O)c1sccc1NC(=O)CCC1CCCC1`: “inactive”; for `COC(=O)C1(C)NC(c2ccc(F)cc2)C2C(=O)N(c3ccccc3)C(=O)C21` (centres undefined): “inactive”; for `CC(C)(C)CC(C)(C)NCC(O)COCCOc1ccc(Br)cc1` (centres undefined): 5.17 µM (active).
Still for that read-out and setting: the same measure for `Cc1[nH]c(C)c(S(=O)(=O)N2CCN(c3cccc(C(F)(F)F)c3)CC2)c1C(=O)N1CCCCC1`: 14.6 µM (active); for `CN1CCN(CCNC(=O)Nc2ccccc2[N+](=O)[O-])CC1`: “inactive”; for `COc1cccc(OC)c1CN(C)C(=O)c1cnccc1C(F)(F)F`: “inactive”.
On to `CCOc1ccc(S(=O)(=O)Nc2nc3cc(OC)ccc3s2)cc1`, for which the Potency result was “inactive”.
On the same count and under the same terms, the same measure for `Cc1cc(NC(=O)CCC(=O)N(CC(=O)NCC2CCCO2)c2ccccc2)no1` (centres undefined): “inactive”; for `CCCCc1ccc(S(N)(=O)=O)cc1`: “inactive”; for `CCOc1ccc(CCNC(=O)c2cc3c(=O)n(C)c4ccccc4c3n2C)cc1`: 20.6 µM (active).
The same measure, in the same setting: the same measure for `CCC(=C/c1sc2ccc3ccccc3c2[n+]1C)/C=C1\Sc2ccc3ccccc3c2N1C`: 0.231 µM (active); for `CCN(C(=O)COC(=O)CCC(=O)c1cccs1)C1CCCCC1`: “inactive”; for `COc1ccc(C(c2nnnn2Cc2cccs2)N2CCN(c3ccccc3)CC2)cc1OC` (centres undefined): “inactive”.
For the compound `CCOc1ccc(C2C3=C(CCCC3=O)N(CC(=O)O)C3=C2C(=O)CCC3)cc1`, the Potency entry was “inactive”.
In the case of `O=C(Nc1ccc2oc(-c3ccc(O)c(Br)c3)nc2c1)c1cc2ccccc2o1`, the Potency entry is “inactive”.
On the same count and under the same terms, the same measure for `CC1=NN(c2ccc(Cl)c(C(=O)O)c2)C(=O)/C1=C/c1ccc(-c2ccccc2[N+](=O)[O-])o1`: “inactive”.
Same read-out and setting: the same measure for `COc1cc(OC)cc(C(=O)OCC(=O)Nc2ccc(F)cc2F)c1`: “inactive”; for `Cc1cnc(CNc2nc(-c3cccnc3)nc3ccccc23)cn1`: “inactive”; for `COC(=O)C1=C(Nc2ccc(OC)cc2)C=C(C)C(C(=O)OC)C1c1ccc(C)cc1` (centres undefined): 16.4 µM (active).
The same measure, in the same setting: the same measure for `Cc1onc(-c2ccccc2)c1C(=O)N=C(N)c1ccc(Cl)cc1`: “inactive”; for `O=C(CCNS(=O)(=O)c1ccc(Br)cc1)NCC1CCCO1` (centres undefined): “inactive”; for `COc1cccc(/C=N/Nc2cc(C)nc(-c3ccccc3O)n2)c1O`: 18.4 µM (active).
